# Assay results as given in ChEMBL document CHEMBL1961873, “Compounds: GSK PKIS; Assays: Nanosyn kinase panel” (2012).
# Columns and labels:
# [1] = biological target: T1, Serine/threonine-protein kinase Nek9 (Homo sapiens) (UniProt Q8TD19); conditions: at 1 µM;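 further: each value is a mean percent inhibition of NEK9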
# T1 sequence (whole entry): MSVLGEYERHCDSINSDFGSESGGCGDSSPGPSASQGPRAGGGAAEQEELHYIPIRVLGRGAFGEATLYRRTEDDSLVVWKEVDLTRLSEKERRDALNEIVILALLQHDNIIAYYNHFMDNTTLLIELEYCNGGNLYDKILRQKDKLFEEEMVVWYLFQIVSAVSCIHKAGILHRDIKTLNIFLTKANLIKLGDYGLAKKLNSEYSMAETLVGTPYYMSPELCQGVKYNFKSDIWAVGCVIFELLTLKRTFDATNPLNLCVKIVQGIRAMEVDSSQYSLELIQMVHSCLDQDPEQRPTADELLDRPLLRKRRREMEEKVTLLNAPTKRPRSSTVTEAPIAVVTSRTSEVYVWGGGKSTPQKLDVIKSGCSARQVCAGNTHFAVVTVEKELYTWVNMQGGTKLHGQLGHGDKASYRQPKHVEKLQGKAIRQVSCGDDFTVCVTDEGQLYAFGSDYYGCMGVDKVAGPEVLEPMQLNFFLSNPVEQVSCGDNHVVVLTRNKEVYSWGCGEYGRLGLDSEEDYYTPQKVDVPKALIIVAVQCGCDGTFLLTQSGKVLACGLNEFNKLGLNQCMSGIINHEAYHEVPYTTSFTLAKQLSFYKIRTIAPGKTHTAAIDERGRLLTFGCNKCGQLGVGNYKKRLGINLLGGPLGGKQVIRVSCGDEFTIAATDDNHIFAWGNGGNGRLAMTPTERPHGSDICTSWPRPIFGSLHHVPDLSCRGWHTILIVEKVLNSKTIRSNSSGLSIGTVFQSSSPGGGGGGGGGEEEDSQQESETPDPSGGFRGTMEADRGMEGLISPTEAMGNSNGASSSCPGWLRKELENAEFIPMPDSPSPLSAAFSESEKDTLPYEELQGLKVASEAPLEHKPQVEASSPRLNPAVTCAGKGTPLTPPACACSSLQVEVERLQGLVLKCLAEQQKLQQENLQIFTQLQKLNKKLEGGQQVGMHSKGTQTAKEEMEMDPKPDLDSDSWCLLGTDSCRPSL
# [2] = biological target: Serine/threonine-protein kinase PLK1 (Homo sapiens) (UniProt P53350); conditions: at 0.1 µM
# [3] = biological target: Serine/threonine-protein kinase PLK1 (Homo sapiens) (UniProt P53350); conditions: at 1 µM
# [4] = biological target: T2, Dual specificity protein kinase TTK (Homo sapiens) (UniProt P33981); conditions: at 0.1 µM
# T2 sequence (whole entry): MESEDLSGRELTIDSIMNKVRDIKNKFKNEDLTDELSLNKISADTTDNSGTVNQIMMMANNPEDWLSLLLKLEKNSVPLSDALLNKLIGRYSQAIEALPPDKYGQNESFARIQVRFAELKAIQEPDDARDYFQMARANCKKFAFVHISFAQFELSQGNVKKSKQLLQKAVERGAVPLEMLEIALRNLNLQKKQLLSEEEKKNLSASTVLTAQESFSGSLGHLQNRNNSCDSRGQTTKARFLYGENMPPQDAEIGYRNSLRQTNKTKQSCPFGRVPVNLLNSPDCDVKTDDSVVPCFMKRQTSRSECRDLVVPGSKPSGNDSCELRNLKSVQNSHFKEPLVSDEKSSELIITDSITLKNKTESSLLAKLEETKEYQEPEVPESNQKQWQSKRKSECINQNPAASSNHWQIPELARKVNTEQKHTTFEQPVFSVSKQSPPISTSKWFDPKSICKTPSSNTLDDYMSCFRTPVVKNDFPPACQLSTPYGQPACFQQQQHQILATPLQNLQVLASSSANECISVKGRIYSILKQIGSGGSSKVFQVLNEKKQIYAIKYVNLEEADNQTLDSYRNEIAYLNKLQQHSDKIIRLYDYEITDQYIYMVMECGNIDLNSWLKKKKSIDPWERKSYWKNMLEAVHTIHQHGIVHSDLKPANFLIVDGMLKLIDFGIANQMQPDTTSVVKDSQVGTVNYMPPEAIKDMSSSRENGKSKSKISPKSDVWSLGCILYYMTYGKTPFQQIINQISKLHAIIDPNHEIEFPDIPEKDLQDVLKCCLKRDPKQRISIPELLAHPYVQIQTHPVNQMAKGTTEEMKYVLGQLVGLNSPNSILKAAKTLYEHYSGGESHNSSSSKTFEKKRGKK
# [5] = tested on: T3, Receptor-type tyrosine-protein kinase FLT3 (Homo sapiens), P36888 [D835Y]; conditions: at 1 µM
# T3 sequence (whole entry): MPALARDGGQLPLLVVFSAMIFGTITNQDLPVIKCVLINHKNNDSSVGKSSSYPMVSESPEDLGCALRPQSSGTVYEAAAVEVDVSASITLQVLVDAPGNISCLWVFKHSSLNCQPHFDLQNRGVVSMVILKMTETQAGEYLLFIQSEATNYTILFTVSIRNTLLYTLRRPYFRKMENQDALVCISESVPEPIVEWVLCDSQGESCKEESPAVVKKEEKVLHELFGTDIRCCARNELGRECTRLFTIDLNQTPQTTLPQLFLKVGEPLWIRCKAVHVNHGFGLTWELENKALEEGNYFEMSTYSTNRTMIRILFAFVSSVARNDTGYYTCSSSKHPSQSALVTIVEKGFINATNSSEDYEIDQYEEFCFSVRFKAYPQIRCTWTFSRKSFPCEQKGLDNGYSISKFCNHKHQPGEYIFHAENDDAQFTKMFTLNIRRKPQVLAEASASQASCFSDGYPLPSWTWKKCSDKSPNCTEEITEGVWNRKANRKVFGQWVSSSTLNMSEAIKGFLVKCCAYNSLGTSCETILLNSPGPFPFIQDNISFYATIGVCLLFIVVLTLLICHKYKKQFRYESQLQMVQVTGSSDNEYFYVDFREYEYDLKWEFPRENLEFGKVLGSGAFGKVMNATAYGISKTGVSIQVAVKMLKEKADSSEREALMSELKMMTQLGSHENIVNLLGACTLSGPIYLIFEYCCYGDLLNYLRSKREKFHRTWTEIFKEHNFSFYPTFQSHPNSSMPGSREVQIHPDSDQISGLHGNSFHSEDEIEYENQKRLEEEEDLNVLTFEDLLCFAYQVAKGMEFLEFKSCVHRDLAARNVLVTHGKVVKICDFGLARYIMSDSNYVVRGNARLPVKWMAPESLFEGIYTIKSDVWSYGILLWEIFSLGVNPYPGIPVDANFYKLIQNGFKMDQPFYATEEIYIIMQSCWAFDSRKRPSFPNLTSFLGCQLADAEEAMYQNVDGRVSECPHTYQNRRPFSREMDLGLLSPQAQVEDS
# [6] = biological target: Vascular endothelial growth factor receptor 3 (Homo sapiens) (UniProt P35916); conditions: at 0.1 µM
# [7] = biological target: Vascular endothelial growth factor receptor 3 (Homo sapiens) (UniProt P35916); conditions: at 1 µM
# [8] = biological target: Macrophage colony-stimulating factor 1 receptor (Homo sapiens) (UniProt P07333); conditions: at 0.1 µM
# [9] = biological target: Macrophage colony-stimulating factor 1 receptor (Homo sapiens) (UniProt P07333); conditions: at 1 µM
# [10] = biological target: Tyrosine-protein kinase Fyn (Homo sapiens) (UniProt P06241); conditions: at 0.1 µM
# Tyrosine-protein kinase Fyn (Homo sapiens), sequence (P06241 2-537 limits assumed): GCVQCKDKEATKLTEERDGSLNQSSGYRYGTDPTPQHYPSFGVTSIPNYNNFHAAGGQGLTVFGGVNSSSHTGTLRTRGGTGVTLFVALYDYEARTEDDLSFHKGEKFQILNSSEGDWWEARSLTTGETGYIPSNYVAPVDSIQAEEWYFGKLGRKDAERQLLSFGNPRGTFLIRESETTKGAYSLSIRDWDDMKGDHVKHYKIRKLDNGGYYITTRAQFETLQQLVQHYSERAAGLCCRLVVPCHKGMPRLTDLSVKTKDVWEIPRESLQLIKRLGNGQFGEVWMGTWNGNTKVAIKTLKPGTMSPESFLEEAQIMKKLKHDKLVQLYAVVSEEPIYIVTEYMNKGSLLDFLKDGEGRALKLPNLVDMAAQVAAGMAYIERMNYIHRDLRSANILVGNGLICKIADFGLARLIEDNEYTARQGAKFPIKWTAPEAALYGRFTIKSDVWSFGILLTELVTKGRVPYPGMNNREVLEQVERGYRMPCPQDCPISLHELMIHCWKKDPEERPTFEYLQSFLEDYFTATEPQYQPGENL
# Serine/threonine-protein kinase PLK1 (Homo sapiens), sequence (P53350 whole entry): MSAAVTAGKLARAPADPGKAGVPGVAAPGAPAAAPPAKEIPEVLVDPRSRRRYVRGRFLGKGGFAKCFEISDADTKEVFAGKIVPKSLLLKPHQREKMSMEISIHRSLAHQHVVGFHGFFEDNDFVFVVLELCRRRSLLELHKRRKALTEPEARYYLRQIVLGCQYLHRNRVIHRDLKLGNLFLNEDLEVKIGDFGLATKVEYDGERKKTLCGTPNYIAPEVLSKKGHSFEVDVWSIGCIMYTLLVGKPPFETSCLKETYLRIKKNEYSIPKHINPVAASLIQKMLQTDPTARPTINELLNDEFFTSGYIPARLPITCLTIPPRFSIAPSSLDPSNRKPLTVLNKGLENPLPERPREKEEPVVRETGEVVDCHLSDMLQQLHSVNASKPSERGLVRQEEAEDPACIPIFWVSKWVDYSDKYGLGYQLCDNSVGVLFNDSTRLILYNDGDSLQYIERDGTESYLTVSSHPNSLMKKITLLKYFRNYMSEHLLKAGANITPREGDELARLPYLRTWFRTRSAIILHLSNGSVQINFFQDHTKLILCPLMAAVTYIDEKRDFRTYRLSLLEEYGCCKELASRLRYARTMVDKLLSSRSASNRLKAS
# Macrophage colony-stimulating factor 1 receptor (Homo sapiens), sequence (P07333 whole entry): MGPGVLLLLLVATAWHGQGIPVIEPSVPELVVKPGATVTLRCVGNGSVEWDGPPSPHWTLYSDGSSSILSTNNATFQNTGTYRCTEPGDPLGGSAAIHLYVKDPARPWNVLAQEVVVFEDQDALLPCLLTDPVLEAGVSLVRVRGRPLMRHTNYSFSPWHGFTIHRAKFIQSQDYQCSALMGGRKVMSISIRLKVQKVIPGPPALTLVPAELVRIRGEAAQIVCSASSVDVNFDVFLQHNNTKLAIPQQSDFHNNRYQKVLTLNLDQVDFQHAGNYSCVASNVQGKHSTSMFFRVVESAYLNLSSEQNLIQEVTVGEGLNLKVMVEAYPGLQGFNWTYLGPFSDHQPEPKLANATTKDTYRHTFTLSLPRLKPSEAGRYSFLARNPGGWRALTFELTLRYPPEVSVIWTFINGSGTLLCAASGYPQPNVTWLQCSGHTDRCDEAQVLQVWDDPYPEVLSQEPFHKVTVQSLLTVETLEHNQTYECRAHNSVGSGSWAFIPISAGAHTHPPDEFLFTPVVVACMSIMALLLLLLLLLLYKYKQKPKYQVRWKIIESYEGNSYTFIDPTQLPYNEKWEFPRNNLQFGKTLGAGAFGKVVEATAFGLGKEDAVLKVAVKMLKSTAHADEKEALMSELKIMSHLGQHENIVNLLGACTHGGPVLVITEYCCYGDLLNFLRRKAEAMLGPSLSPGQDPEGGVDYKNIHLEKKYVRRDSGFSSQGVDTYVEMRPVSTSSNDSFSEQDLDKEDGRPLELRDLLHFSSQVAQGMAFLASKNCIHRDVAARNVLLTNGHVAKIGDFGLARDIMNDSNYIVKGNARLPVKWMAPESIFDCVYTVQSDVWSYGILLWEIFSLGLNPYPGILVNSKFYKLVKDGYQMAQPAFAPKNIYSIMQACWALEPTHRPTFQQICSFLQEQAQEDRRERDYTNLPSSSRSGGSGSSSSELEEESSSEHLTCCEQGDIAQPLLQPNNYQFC
# Vascular endothelial growth factor receptor 3 (Homo sapiens), sequence (P35916 whole entry): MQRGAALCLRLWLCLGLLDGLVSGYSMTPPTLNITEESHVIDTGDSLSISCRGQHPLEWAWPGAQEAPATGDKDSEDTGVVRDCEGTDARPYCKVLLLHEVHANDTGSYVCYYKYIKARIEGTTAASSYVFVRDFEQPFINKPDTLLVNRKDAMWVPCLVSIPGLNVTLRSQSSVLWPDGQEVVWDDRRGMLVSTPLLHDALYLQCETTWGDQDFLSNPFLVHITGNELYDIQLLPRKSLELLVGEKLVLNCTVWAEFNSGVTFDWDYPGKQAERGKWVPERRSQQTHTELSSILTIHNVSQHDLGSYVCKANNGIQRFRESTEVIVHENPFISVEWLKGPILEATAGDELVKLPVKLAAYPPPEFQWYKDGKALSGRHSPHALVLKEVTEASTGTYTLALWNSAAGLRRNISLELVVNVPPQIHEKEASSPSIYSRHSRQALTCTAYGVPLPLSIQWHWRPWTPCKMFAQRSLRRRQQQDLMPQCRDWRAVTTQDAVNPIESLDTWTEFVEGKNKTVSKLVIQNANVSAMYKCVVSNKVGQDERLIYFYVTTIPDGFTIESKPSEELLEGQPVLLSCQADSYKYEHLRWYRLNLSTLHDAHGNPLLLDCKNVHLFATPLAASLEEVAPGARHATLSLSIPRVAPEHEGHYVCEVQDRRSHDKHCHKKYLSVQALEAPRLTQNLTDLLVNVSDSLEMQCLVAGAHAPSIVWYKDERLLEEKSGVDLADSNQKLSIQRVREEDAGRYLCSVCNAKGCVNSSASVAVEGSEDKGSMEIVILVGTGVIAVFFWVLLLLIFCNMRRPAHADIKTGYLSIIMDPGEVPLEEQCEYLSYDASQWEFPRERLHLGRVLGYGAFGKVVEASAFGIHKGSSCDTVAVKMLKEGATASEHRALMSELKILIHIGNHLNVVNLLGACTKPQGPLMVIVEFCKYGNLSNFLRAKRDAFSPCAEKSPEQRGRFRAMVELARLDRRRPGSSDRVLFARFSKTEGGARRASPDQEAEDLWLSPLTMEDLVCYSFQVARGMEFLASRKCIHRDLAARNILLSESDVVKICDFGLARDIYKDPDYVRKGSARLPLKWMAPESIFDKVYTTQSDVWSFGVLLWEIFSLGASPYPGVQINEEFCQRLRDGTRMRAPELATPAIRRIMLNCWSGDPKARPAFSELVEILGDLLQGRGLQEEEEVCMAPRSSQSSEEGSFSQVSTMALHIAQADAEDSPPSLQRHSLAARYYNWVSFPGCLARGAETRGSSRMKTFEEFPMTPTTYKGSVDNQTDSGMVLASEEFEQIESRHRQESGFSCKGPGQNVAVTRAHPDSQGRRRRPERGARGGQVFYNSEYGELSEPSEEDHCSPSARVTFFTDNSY
smiles,measurement,setting,value
[O-][S+]1CCN(Cc2ccc(-c3ccc4ncnc(Nc5ccc(OCc6cccc(F)c6)c(Cl)c5)c4c3)o2)CC1,inhibition,[1],11.6%
same,inhibition,[2],4.06%
same,inhibition,[3],4.68%
same,inhibition,[4],14.8%
same,inhibition,[5],-0.26%
same,inhibition,[6],4.68%
same,inhibition,[7],7.72%
same,inhibition,[8],1.84%
same,inhibition,[9],5.71%
same,inhibition,[10],1.57%
